# M1 ag parental – counter-screen for M1 agonists: effect in parental CHO-K1 cells; activation, % at 3 µM; 360,000 compounds, 0.48% hits; Fluo-8 calcium fluorescence; scaled to maximal ATP response, vehicle zero; AID 602248, 2012; in the data active means activation above about 15%;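 further: untransfected CHO-K1 host cells lacking M1 receptor as counterscreen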
# CHO-K1 Ca PAM – nonselective calcium activators in parental CHO-K1 cells, primary screen, counter-screen for M1 PAM project, cell-based, Fluo-8 calcium fluorescence, full deck, 1536-well; ATP EC20; 0% at ATP EC20, 100% at ATP max; activation, % at 3 µM; 360,000 compounds, 0.02% hits;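 active means activation above the run cutoff, the mean activation of all test compounds plus 3 SD, cut at about 40% in these data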;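 further: peak over basal fluorescence ratio in a 140 s read after ATP addition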
# M1 antag – human M1 muscarinic receptor antagonists, primary screen, CHO-K1 cells, Fluo-8 calcium fluorescence, 1536-well | Muscarinic acetylcholine receptor M1 (Homo sapiens), P11229 | CHO-K1 hM1, ACh EC80 antagonist | inhibition, % at 3 µM | 360,000 compounds, 1.3% hits;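 active means percent inhibition above its own plate's cutoff, namely the mean of that plate's compound wells plus 3 SD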;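 further: peak over basal fluorescence ratio during 140 s after agonist addition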
# Target sequence (P11229 whole entry, looked up): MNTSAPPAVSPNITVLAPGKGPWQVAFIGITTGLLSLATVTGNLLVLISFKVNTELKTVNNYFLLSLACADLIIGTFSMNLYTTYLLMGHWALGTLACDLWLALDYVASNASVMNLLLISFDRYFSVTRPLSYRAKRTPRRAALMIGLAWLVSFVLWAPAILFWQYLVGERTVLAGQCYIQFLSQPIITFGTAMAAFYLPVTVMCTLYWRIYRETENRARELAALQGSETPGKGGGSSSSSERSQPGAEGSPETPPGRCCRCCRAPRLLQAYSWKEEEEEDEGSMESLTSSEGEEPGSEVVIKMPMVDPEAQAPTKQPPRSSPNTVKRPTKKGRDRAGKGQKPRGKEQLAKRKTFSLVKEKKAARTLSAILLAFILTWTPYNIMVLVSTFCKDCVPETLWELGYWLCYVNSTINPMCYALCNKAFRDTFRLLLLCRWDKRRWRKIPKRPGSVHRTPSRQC
# M1 ag – human M1 muscarinic receptor agonists, primary screen, Fluo-8 calcium fluorescence, CHO-K1 cells, HTS; Muscarinic acetylcholine receptor M1 (Homo sapiens), P11229; CHO-K1 hM1, agonist mode; 0% DMSO, 100% acetylcholine EC100; activation, % at 3 µM; 360,000 compounds, 0.33% hits;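 active means activation above the run's mean compound activation plus 3 SD, cut at about 16% in these data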;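 further: peak over basal fluorescence ratio within a 140 s kinetic read after compound addition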
# CHO-K1 Ca antag – counter-screen for M1 antagonists: effect in parental CHO-K1 cells. AID 602250. inhibition, % at 3 µM. 360,000 compounds, 0.6% hits. ATP-induced calcium, Fluo-8 fluorescence;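 active means inhibition above a per-plate cutoff, the plate's mean sample inhibition plus 3 SD, cut at about 24% in these data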
# CHRM1 PAM – human M1 muscarinic receptor positive allosteric modulators, primary screen, CHO-K1 cells, Fluo-8 calcium fluorescence, 1536-well; Muscarinic acetylcholine receptor M1 (Homo sapiens), P11229; CHO-K1 hM1, ACh EC20; 0% = ACh EC20, 100% = maximal ACh; activation, % at 3 µM; 360,000 compounds, 0.088% hits; AID 588819, 2011; in the data active means activation above about 19%, passing the limit was not always enough
# Hits are given with their value; . = inactive; / = not tested or not shown. Compounds with a hit are over-represented: about 2.4% of the library has one in this group of screens.
SMILES,M1 ag parental,CHO-K1 Ca PAM,M1 antag,M1 ag,CHO-K1 Ca antag,CHRM1 PAM
Cc1cnn(-c2cc(Oc3ccccc3)ncn2)c1,.,.,.,.,25,.
CC(=O)Nc1cc([N+](=O)[O-])ccc1OCc1ccccc1,.,.,.,.,.,.
COc1ccc(/C=N/NC(=O)c2nnn(-c3nonc3N)c2-c2cccs2)cc1OC,.,.,.,.,.,.
OCCC1CN(Cc2ccsc2)CCN1C1CCCC1 (stereo not given),.,.,43,.,.,.
O=C(c1cc(-c2cccs2)nc2ccccc12)N1CCN(c2ccccc2O)CC1,.,.,32,.,.,.
COCCOC(=O)c1[nH]c2c(c1C)C(=O)CC(c1ccc(OC)c(OC)c1)C2 (stereo not given),.,.,.,.,.,.
Cc1nc(S(=O)(=O)N2CCN(C3c4ccccc4-c4ccccc43)CC2)cn1C,.,.,.,.,.,.
CC1(C)Cc2c(cnn2-c2ccc(F)cc2)C(NC(=O)C2=NNC(=O)CC2)C1 (stereo not given),.,.,.,.,.,.
Cc1ccc(C(C)C)c(OCCCN(C)Cc2ccccc2)c1,.,.,59,.,.,.
COc1ccc(C(C)C)cc1S(=O)(=O)Nc1cccnc1,.,.,.,.,.,.
O=C(NCC(c1ccco1)N1CCc2ccccc21)C(=O)Nc1ccccc1 (stereo not given),.,.,.,.,25,.
Clc1ccc2nc(C(Cl)(Cl)Cl)[nH]c2c1,.,.,.,.,.,.
O=C(C1COc2ccccc2O1)N1CCN(c2ccccc2)CC1 (stereo not given),.,.,.,.,53,.
Cc1ccc2c(COC(=O)CNC(=O)c3ccco3)cc(=O)oc2c1C,.,.,.,.,.,.
CCN(CC(=O)Nc1ccccc1C(F)(F)F)C(=O)CN1C(=O)NC2(CCCCC2)C1=O,.,.,.,.,27,.
CSc1ccc(CN2CCC(Oc3cccc(C(=O)N4CCCC4)c3)CC2)cc1,.,.,75.2,.,.,.
COc1ccc(-c2oc3ccccc3c2C(=O)Oc2ccccc2)cc1,.,.,.,.,.,.
CN(C)CCCN(C(=O)c1ccc2ccccc2c1)c1nc2cc3c(cc2s1)OCO3,.,.,.,.,.,.
Cc1ccc(S(=O)(=O)N2CCOCC2)cc1C(=O)NC(C)CCc1ccccc1 (stereo not given),.,.,.,.,.,.
CN(CCOc1ccc(Cl)cc1)Cc1cccc(S(=O)(=O)N(C)C)c1,.,.,.,31.8,.,.
NS(=O)(=O)c1ccc(NC(=O)CSc2cn[nH]n2)cc1,.,.,.,.,.,.
Cc1c(C(=O)OCC(=O)NCc2ccco2)oc2ccccc12,.,.,.,.,.,.
O=C(COC(=O)Cn1[nH]c(=O)c2ccccc2c1=O)NNC(=O)c1ccc(Br)cc1,.,.,.,.,.,.
Cc1ccc(C)c(NC(=O)CN2C(=O)C3CC=CCC3C2=O)c1 (stereo not given),.,.,.,.,.,.
CCCCC(=O)Nc1cc(Cl)ccc1C(=O)O,.,.,.,.,.,.
SMILES,M1 ag parental,CHO-K1 Ca PAM,M1 antag,M1 ag,CHO-K1 Ca antag,CHRM1 PAM
CN(CC#CC(O)(c1ccccc1)c1ccccc1)C(C)(C)C,.,.,99.9,.,.,.
Cc1cc(O)c(C(=O)/C=C/c2ccccc2O)c(=O)o1,.,.,.,.,24,.
COc1ccccc1C(CNC(=O)c1cccc(S(=O)(=O)Nc2ccc(F)cc2)c1)N1CCCC1 (stereo not given),.,.,101,.,.,.
c1ccc(Nc2ncnc3sccc23)cc1,.,.,.,.,.,.
Cc1ccccc1CC(=O)Nc1ccc(S(=O)(=O)N2CCOCC2)cc1,.,.,.,.,.,.
C[C@]12CCC(=O)C=C1CC[C@@H]1[C@@H]2CC[C@@]2(C)[C@H]1CC[C@@]21CCC(=O)O1,.,.,30.7,.,.,.
CN1C(=S)SC(C)(NO)C1(C)C (stereo not given),.,.,.,.,.,26.3
S=C(Nc1ccccc1)Nc1ccc(OCc2ccccc2)cc1,.,.,.,.,26,.
CCOc1ccc(CN2CCN(S(=O)(=O)c3ccc(NC(C)=O)cc3)CC2)cc1,22.1,.,.,.,.,.
CC(=O)c1cn(CCOc2cc(C)ccc2C)c2ccccc12,.,.,26,.,.,.
COc1ccc(OC)c(CNC(=O)C(C)n2nc(C)c3c(C)n(-c4ccccc4)nc3c2=O)c1 (stereo not given),.,.,.,.,.,.
COc1ccc(S(=O)(=O)NCCSCc2ccco2)cc1Cl,.,.,.,.,.,22
CC1=C(C(=O)N(C(C)C)C(C)C)CC(CC(=O)NC2CCCC2)C(=O)N1CCC1=CCCCC1 (stereo not given),.,.,.,.,.,.
CC1(C(=O)NS(=O)(=O)c2ccccc2)CCN1C(=O)CC1CCCC1 (stereo not given),.,.,.,.,.,.
COc1ccc(C(CNC(=O)c2cc3c(s2)CCC(C)C3)N2CCCC2)cc1 (stereo not given),.,.,.,.,.,.
Cc1cc(C)cc(NCc2cc3c(cc2[N+](=O)[O-])OCO3)c1,.,.,.,.,.,.
O=C(Nc1nc(-c2ccc(F)c(F)c2)cs1)c1cc([N+](=O)[O-])ccc1N1CCOCC1,.,.,.,.,.,.
COc1cc(C(=O)Nc2nc(C)cc(C)n2)cc(OC)c1OC,.,.,.,.,.,.
Nc1[nH]c(C(=O)c2ccccc2)c(-c2ccncc2)c1C(=O)NCc1ccc(Cl)cc1,.,.,/,/,.,/
CC(CC(=O)Nc1nnc(C(C)(C)C)s1)c1ccccc1 (stereo not given),.,.,.,.,.,.
Cc1csc(=O)n1CC(=O)OCC(=O)c1c(N)n(CC(C)C)c(=O)n(C)c1=O,.,.,.,.,.,.
O=C(CNC(=O)c1ccc(S(=O)(=O)N2CCCC2)cc1)N/N=C/c1ccc(Cl)cc1,.,.,.,.,.,.
COCCCn1c(SCC(=O)N2CCCC2=O)nc2ccccc2c1=O,.,.,.,.,.,.
OC(CCN1CCC2CCC(C2)C1)c1ccc(Br)cc1 (stereo not given),.,.,37,.,.,.
COc1ccccc1NC(=O)CN1CCCCCC1,.,.,.,.,.,.
